Hits are enriched below; roughly 3.2% of the tested compounds scored in any of these assays.
GDH-TPI counter: GDH-TPI coupling enzyme inhibitors, primary screen, artefact control for M. tuberculosis FBA inhibitor project, biochemical, absorbance, full deck; inhibition, % at 4.8 µM; 360,000 compounds, 1.2% hits; AID 588335, 2011; GDH-TPI coupled enzyme counterscreen, NADH absorbance; in the data active = inhibition above about 30%;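 also: 0% = DMSO wells and 100% = wells lacking the enzyme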
TcdB GH inh: TcdB glycohydrolase inhibitors, primary screen, biochemical, single point, plate reader. Toxin B (Clostridioides difficile), P18177. inhibition, % at 9.99 µM. TcdB glycohydrolase enzymatic assay. 350,000 compounds, 0.24% hits; in the data active = inhibition above about 10%
Yp Topo-I inh: Yersinia pestis topoisomerase I inhibitors, primary screen, biochemical, cleavage product accumulation, plate reader, single point. DNA topoisomerase I (Yersinia pestis CO92). Y. pestis Topo-I cleavage product accumulation. activity, % at 10 µM. 360,000 compounds, 0.064% hits. AID 504884, 2011; in the data active = activity above about 50%, passing the limit was not always enough
Mtb FBA inh: Mtb FBA enzyme inhibitors, primary screen, biochemical, fluorescence, strain H37Rv | AID 588726, 2011 | inhibition, % at 1 µM | 360,000 compounds, 2.3% hits | Fructose-bisphosphate aldolase (Mycobacterium tuberculosis (strain ATCC 25618 / H37Rv)), … | purified M. tuberculosis FBA, fluorescence read-out; in the data active = inhibition above about 27%;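 also: 0% = vehicle and 100% = reference inhibitor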
PrPC TRFRET: inhibitors of human cell surface prion protein PrPC, primary screen, cell-based, TR-FRET | inhibition, % at 13.8 µM | TR-FRET read-out | Major prion protein (Homo sapiens), P04156 | 370,000 compounds, 0.43% hits; in the data active = inhibition above about 24%; also: 0% = median of the test wells and 100% = reference compound wells
PrPC confirm: confirmation of inhibitors of cell surface human prion protein, confirmation, cell-based, TR-FRET; shares compounds with PrPC TRFRET; cell surface PrPC level; inhibition, % at 13.8 µM; 1,500 compounds, 65% hits; in the data active = inhibition above about 25%
LD9 cytotox: cytotoxicity in LD9 cells, cytotoxicity control for cell surface PrPc inhibitor project, cell-based, luminescence, high throughput. shares compounds with PrPC TRFRET. luminescence viability. inhibition, % at 13.8 µM. 1,500 compounds, 29% hits; in the data active = inhibition above about 9.5%
Numbers without * were called inactive; . = no result shown.

SMILES	GDH-TPI counter	TcdB GH inh	Yp Topo-I inh	Mtb FBA inh	PrPC TRFRET	PrPC confirm	LD9 cytotox
CC(C)Cc1ccc(C(C)C(=O)Nc2ccc(O)cc2)cc1 (configuration not stated)	-1.2	1.3	-3.3	-0.5	27.8*	20.9	-0.5
CCCN1CCN(CCCNC(=O)c2cc3c(=O)oc4ccc(C)cc4c3s2)CC1	7.7	0.3	6.3	5.5	5.5	.	.
CCOc1ccc(C2c3[nH]c4ccccc4c3CCN2C(=O)Cn2cncn2)cc1 (configuration not stated)	-2.5	1.9	29.9	-1.4	36.6*	33.8*	-5.9
Cc1noc(C)c1NC(=O)N[C@H]1CC[C@@H](CCNC(=O)C2CCCCC2)O[C@H]1CO	.	0.0	.	.	.	.	.
Cc1cc(C)c2nc(N3CCOCC3)c(C#N)cc2c1	7.1	-1.4	0.9	16.1	5.3	.	.
COc1ccc(NC(=O)c2cc(-c3cc(Cl)ccc3OC)n[nH]2)c(OC)c1	12.5	-7.6	-3.8	-0.6	28.4*	19.1	1.4
O=C(Nc1ccc(N2CCOCC2)cc1)c1cc(-c2ccncc2)nc2ccccc12	12.5	1.6	6.2	0.6	-8.4	.	.
C=Cc1cc2c(cc1O)CCC1C2CCC2(C)C(O)CCC12 (configuration not stated)	6.0	-0.8	3.2	5.8	29.4*	11.0	-4.1

From PubChem BioAssay
